Screening data from PubChem.
In the library only some 11% were active in any assay of this set; here they are far more common.
Tau FP inhib = blocks human tau fibril formation measured by polarization | P10636 | K18 P301L tau heparin fibrillization, Alexa594 FP, 6 h | Potency, µM (top dose mostly 57.7 µM), usual class: inhibitors | actives 0.39% (n = 280,000); further: nearly all actives have a fitted effect of over 55% in size
Target sequence (P10636 561-689 P618L limits assumed): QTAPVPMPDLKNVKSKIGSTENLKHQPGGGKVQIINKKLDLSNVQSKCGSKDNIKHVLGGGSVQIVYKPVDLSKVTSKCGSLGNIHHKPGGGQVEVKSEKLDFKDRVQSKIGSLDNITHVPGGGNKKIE
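K18 P301L tau (15 uM unlabeled/0.24 uM Alexa 594-labeled, final) + compound + heparin 20 uM final; 100 mM NaOAc pH 7; 6 hr 37 C; ThT 30 uM final added, 1 hr RT; FP ex 555/em 632 nm.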
Coupling enz = counter-screen for Giardia aldolase inhibitors: coupling enzyme system | activity change, negative = inhibition, % at 58.2 µM, hits read low | coupling enzyme system counterscreen, AmpLite Red fluorescence | AID 2472 | actives 0.67% (n = 290,000); in the data active means activity change below about -30%
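Compounds tested against the coupling enzymes alone at 57.5 uM final; readout was AmpLite Red fluorescence (525/598 nm) after 20 min at RT.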
Tau fluor cs = counter-screen for tau fibril formation inhibitors; tau K18 P301L Alexa594 fluorescence, heparin fibrillization; Potency, µM (top dose mostly 57.7 µM); actives 0.93% (n = 280,000); further: nearly all actives have a fitted effect of over 55% in size
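Human K18 P301L tau (15 uM unlabeled plus 0.24 uM Alexa 594-labeled, final) in 100 mM sodium acetate pH 7 was mixed with compound and 20 uM heparin and incubated 6 hr at 37 C.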
Tau ThT inhib = blocks human tau fibril formation measured by thioflavin T | P10636 | recombinant tau K18 P301L (four-repeat tau fragment), heparin-induced fibrillization, ThT fluorescence | Potency, µM (titrated, usually from 57.4 µM), actives largely listed as inhibitors | actives 2.1% (n = 270,000); further: nearly all actives have a fitted effect of over 55% in size
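Aggregation was driven by heparin (20 uM final) acting on recombinant tau […] bearing P301L in 100 mM sodium acetate pH 7; fibrils were detected with Thioflavin T.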
G9a block = inhibitors of human histone lysine methyltransferase G9a | Q96KQ7 | G9a H3K9 monomethylation, AlphaScreen, 2 h | Potency, µM (highest dose often 102 µM), actives largely listed as inhibitors | actives 8.8% (n = 350,000) | AID 504332; further: nearly all actives have a fitted effect of over 75% in size
Target sequence (Q96KQ7 913-1193 limits assumed): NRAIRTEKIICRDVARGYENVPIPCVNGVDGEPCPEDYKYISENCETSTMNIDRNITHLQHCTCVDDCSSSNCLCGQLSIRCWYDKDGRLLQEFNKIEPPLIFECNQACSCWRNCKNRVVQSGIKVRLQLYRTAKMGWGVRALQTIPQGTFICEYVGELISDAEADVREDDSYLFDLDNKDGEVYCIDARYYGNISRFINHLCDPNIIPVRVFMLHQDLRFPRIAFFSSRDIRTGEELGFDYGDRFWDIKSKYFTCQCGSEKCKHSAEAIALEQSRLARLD
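Enzyme 20 nM + cpd, 15 min RT; add b-H3K9 pep 500 nM / SAM 20 uM; 2 h RT; anti-H3K9me1 Ab 0.5 ug/mL + SA donor / anti-rabbit acceptor beads 20 ug/mL each, 10 min; AlphaScreen read.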
Sfp inh = Sfp phosphopantetheinyl transferase inhibition | AID 1490 | Potency, µM, most hits filed as inhibitors | Q9F4F7 | actives 3.5% (n = 310,000) | Biochemical Sfp PPTase activity, qHTS;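 further: the enzyme is Sfp with the accession as filed and its product quenches rhodamine fluorescence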
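Buffer: 50 mM Hepes-Na pH 7.6, 10 mM MgCl2, 0.01% Nonidet P-40, 0.01% BSA. Enzyme 15 nM, pre-exposed to compound 15 min; substrates then added and fluorescence change tracked over 30 min.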
Numbers stand for hits; . = inactive; ? = inconclusive; / = not tested or not shown; ! = not active in a repeat; [ ] = remark or other dose. Unless noted, the call rests on the fitted dose curve; in most records, active means well fitted curve in the direction sought with a large enough effect; inconclusive means small, poorly fitted or top-dose-only effect, or another doubt; inactive means no such curve, though single readings can be large; an effect the other way counts as inactive or inconclusive.

SMILES	Tau FP inhib	Coupling enz	Tau fluor cs	Tau ThT inhib	G9a block	Sfp inh
Cc1cc(C)n(-c2ccc(C(=O)NCC(c3ccco3)N3CCCC3)cc2)n1 (stereo not given)	/	/	/	/	.	/
O=C(CSc1ccc2c(c1)OCCO2)N1CCN(c2ccccc2O)CC1	/	/	/	/	50µM	/
Cc1cc(C)n(-c2ccc(C(=O)Nc3cccnc3Cl)cc2)n1	.	.	.	.	.	.
Cn1cnnc1SCc1ccc(C#N)cc1	.	.	.	.	.	.
CS(=O)(=O)c1ccc2nc(NC(=O)c3ccc(NS(=O)(=O)c4ccc(F)c(F)c4)cc3)sc2c1	?	.	?	/	/	.
COc1ccc2c(C)cc(SCC(=O)Nc3cc(C(N)=O)cc(C(N)=O)c3)nc2c1	?	.	?	.	.	45µM
c1ccc(OCc2nc3ccccc3s2)cc1	.	.	.	.	.	.
COc1cc(Nc2cc(C)nc3ncnn23)cc(OC)c1OC	.	.	.	.	45µM	.
CCc1ccc(/C=C/C(=O)C2C(=O)c3ccccc3C2=O)cc1	.	.	.	?	?	79µM
CCOc1ccccc1NC(=O)C(Cc1ccccc1)NS(=O)(=O)c1ccc(Br)s1 (stereo not given)	?	/	?	?	.	/
CO/N=C/C=C1/N(C)c2ccccc2C1(C)C	?	.	.	.	50µM	.
COc1cc(C(=O)NNC(=O)c2cc(C)[nH]n2)cc(OC)c1OC	.	.	.	.	13µM	.
Cc1ccc(N=CC2=C(O)CC(c3ccco3)CC2=O)cc1 (stereo not given)	.	.	.	?	/	.
O=C(NCS(=O)(=O)c1ccccc1)c1ccccc1	.	.	.	?	50µM	.
Cn1c(N)c(C(=O)COC(=O)c2cc(-c3ccco3)nc3ccccc23)c(=O)n(Cc2ccccc2)c1=O	?	.	?	12.6µM	7.94µM	44.7µM
CSc1ccc(CN2CCC(N3CC(C)OC(C)C3)CC2)cc1 (stereo not given)	/	.	/	/	/	.
CC(=O)Nc1ccc(S(=O)(=O)NCc2ccc3[nH]c(C)cc3c2)cc1	.	.	.	?	.	.
O=C(CC1(CC(=O)N2CCOCC2)CCCC1)Nc1ccccc1	/	/	/	/	.[12.7 µM]	/
CN(c1cccc(NC(=O)Nc2cccc(Cl)c2)c1)S(C)(=O)=O	?	.	?	.	.	.
COc1cc(/C=C2/SC(=S)N(CC3CCCO3)C2=O)ccc1O (stereo not given)	.	.	11.2µM[quencher]	14.1µM	28.2µM	?
Cc1cc(C)c2c(=O)n(CC(=O)N3CCC(Cc4ccccc4)CC3)sc2n1	11µM	.	.	13µM	1.6µM	7.9µM
N/C(Cc1ccc([N+](=O)[O-])cc1)=N\OC(=O)c1ccc([N+](=O)[O-])cc1	.	.	?	?	8.9µM	.
CCCCc1nc2ccccc2c(NC(=O)CN2CCCC2)c1CCC	.	.	.	.	20µM	.
CC(=O)c1ccc(Nc2cc(C)nc3nc(C)nn23)cc1	.	.	.	.	79µM	.
Cc1ccc(NC(=S)N2CCC(NC(=O)c3ccc(C)cc3)CC2)cc1	/	.	/	/	79µM	.
SMILES	Tau FP inhib	Coupling enz	Tau fluor cs	Tau ThT inhib	G9a block	Sfp inh
COc1cc(S(=O)(=O)N(Cc2ccco2)C2CCCC2)ccc1-n1cnnn1	.	.	.	.	32µM	?
COc1ccccc1NC(=O)CCCCCN1C(=O)c2cccc([N+](=O)[O-])c2C1=O	/	.	/	/	/	.
Cc1ccccc1C(=O)Oc1ccc(Br)cc1C(=S)N1CCCC1	.	/	.	.	45µM	.
CCOC(=O)N/N=C/C=C/c1ccccc1[N+](=O)[O-]	.	.	.	.	.	.
CNc1ncnc2c1ncn2[C@H]1C[C@H](OP(=O)(O)O)[C@H](COP(=O)(O)O)O1	.	.	.	.	/	28µM
COc1ccccc1CNCC(=O)Nc1ccc(C(F)(F)F)cc1	.	.	.	/	22.4µM	.
C/C(=N\N=C(c1ccccc1)c1ccccc1)c1cccs1	.	.	.	.	.	.
Cc1nc2ccc(S(=O)(=O)N(C)CC(=O)NCc3ccc4c(c3)OCO4)cc2s1	.	.	.	.	.[2.33 µM]	.
O=C(CCN1C(=O)/C(=C/c2ccco2)SC1=S)Nc1ccc(O)cc1C(=O)O	/	.	/	/	28µM	.
